# Laboratory results as given in PubChem BioAssay (Tox21).
# Where “and” joins values, the source holds several entries; their conditions need not be identical. Equal entries are not always repeated. Inconclusive results are not listed. Values without a mark were called inactive. Calls of active or inactive are those of the source. Unless noted, calls come from the whole dose curve.
# Biological target: Peroxisome proliferator-activated receptor gamma (Homo sapiens) (UniProt P37231)
# Assay: qHTS assay to identify small molecule antagonists of the peroxisome proliferator-activated receptor gamma (PPARg) signaling pathway (AID 743191); note: nearly all actives have a fitted effect of over 30% in size
# Conditions: HEK293H PPARg-UAS-bla, beta-lactamase ratio, antagonist, 17 h; series mostly up to 62.6 µM; ratio activity, negative = inhibition: at the top concentration
# How it was run: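 GeneBLAzer PPARg UAS-bla HEK293H cells carrying a UAS-driven beta-lactamase reporter were plated at 3000 cells/well, preincubated 5 h at 37C, then given compound for 17 h at 37C; LiveBLAzer B/G FRET substrate was read after 1 h at room temperature.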
# % is set by controls: 0 for no effect and ±100 for the full control effect; potency is the fitted concentration of half-maximal effect.
# Chain of Peroxisome proliferator-activated receptor gamma (Homo sapiens) (P37231 whole entry, looked up): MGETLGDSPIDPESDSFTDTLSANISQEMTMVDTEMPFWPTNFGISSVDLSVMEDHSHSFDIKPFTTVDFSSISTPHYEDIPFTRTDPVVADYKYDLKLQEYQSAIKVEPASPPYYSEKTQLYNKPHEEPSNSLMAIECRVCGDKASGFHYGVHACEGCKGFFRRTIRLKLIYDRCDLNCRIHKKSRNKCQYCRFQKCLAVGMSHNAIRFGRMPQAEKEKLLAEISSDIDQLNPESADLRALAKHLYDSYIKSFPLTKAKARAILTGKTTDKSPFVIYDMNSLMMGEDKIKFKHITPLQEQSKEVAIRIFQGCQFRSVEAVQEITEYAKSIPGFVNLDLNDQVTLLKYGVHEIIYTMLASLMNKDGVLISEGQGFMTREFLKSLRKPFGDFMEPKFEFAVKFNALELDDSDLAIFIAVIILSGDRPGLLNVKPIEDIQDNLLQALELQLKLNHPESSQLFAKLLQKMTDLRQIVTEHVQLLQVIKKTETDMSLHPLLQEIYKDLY
SMILES,"ratio activity, negative = inhibition",Potency
CC(C)[C@H](C(=O)OC(C#N)c1cccc(Oc2ccccc2)c1)c1ccc(OC(F)F)cc1 (some centres undefined),7.37%,
Cc1cc(C)cc(OP(=O)(Oc2cc(C)cc(C)c2)Oc2cc(C)cc(C)c2)c1,-18.3% [at 81.1 µM],
FC(Cl)(Cl)Cl,4.42%,
Oc1c(Cl)c(Cl)cc(Cl)c1Cl,,3.78 µM (active)
CCCCCCCCCCCCBr,6.02%,

# Tested on: not listed separately
# Assay: qHTS assay to identify small molecule antagonists of the peroxisome proliferator-activated receptor gamma (PPARg) signaling pathway - cell viability counter screen (AID 743194; active = well fitted cell-killing curve with a large enough effect in the repeat runs; note: nearly all actives have a fitted effect of over 55% in size)
# Conditions: PPARg-bla HEK293H viability, CellTiter-Glo luminescence, 17 h; Potency: co-treated with 50 nM rosiglitazone unless noted; series mostly up to 62.6 µM; activity change, negative = cytotoxicity: at the top concentration
# How it was run: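 PPARg-UAS-bla HEK293H cells were plated, rested 5 h at 37 C, then treated with compounds plus rosiglitazone (50 nM final) for 17 h at 37 C; viability was then read by CellTiter-Glo luminescence after 30 min at room temperature.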
SMILES,"activity change, negative = cytotoxicity",Potency
C[C@]12CC[C@@H]3c4ccc(OC(=O)N(CCCl)CCCl)cc4CC[C@H]3[C@@H]1CC[C@@H]2O,-11.2%,
CC1(C)CN=C(NN=C(/C=C/c2ccc(C(F)(F)F)cc2)/C=C/c2ccc(C(F)(F)F)cc2)NC1,,9.77 µM (active)
CCCCCCCCCBr,"-0.707% [at 81.1 µM, co-treated with 50 nM rosiglitazone]",
c1ccc2cc3c(cc2c1)-c1cccc2cccc-3c12,0.315%,
CC(=O)[O-].CC(=O)[O-].O.O.[Cd+2],,0.682 µM (active)
CCCCCCCCCCCCCC[P+](CCCCCC)(CCCCCC)CCCCCC (tested in a mixture with another compound),,0.49 µM (active)
CCCCCCCCCCCCCCCC[N+](C)(C)C,,18.8 µM (active) and 29.8 µM (active)
Cc1cc(C)c(C2=C(OC(=O)CC(C)(C)C)C3(CCCC3)OC2=O)c(C)c1,"8.03% [at 81.1 µM, co-treated with 50 nM rosiglitazone]",
Cc1cc(SCc2sc(-c3ccc(C(F)(F)F)c(F)c3)nc2C)ccc1OCC(=O)O,,49 µM (active)
CC[C@H](C)[C@H]1O[C@]2(C=C[C@@H]1C)C[C@@H]1C[C@@H](C/C=C(\C)[C@@H](O[C@H]3C[C@H](OC)[C@@H](O[C@H]4C[C@H](OC)[C@@H](O)[C@H](C)O4)[C@H](C)O3)[C@@H](C)/C=C/C=C3\CO[C@@H]4[C@H](O)C(C)=C[C@@H](C(=O)O1)[C@]34O)O2,,9.15 µM (active)
C[C@@H]1CC[C@@]2(OC1)O[C@H]1[C@@H](O)[C@H]3[C@@H]4CC[C@H]5C[C@@H](O[C@@H]6O[C@H](CO)[C@H](O[C@@H]7O[C@H](CO)[C@@H](O)[C@H](O[C@@H]8OC[C@@H](O)[C@H](O)[C@H]8O)[C@H]7O[C@@H]7O[C@H](CO)[C@@H](O)[C@H](O[C@@H]8O[C@H](CO)[C@@H](O)[C@H](O)[C@H]8O)[C@H]7O)[C@H](O)[C@H]6O)[C@H](O)C[C@]5(C)[C@H]4CC[C@]3(C)[C@H]1[C@@H]2C,,23.2 µM (active)
O=[N+]([O-])c1ccc2ccc3cccc4ccc1c2c34,-27.2%,
O=[N+]([O-])c1cc(C(F)(F)F)c(Cl)c([N+](=O)[O-])c1Cl,,2.45 µM (active)
CC(C)[C@H](C(=O)OC(C#N)c1cccc(Oc2ccccc2)c1)c1ccc(OC(F)F)cc1 (some centres undefined),-9.17%,
Cc1cc(C)cc(OP(=O)(Oc2cc(C)cc(C)c2)Oc2cc(C)cc(C)c2)c1,"-0.771% [at 81.1 µM, co-treated with 50 nM rosiglitazone]",
CC(C)[C@H](C(=O)O[C@H](C#N)c1cccc(Oc2ccccc2)c1)c1ccc(Cl)cc1,17.3%,
CN(C)C(=S)[S-].CN(C)C(=S)[S-].[Cu+2],,2.12 µM (active)
CN(C)S(=O)(=O)N(SC(F)(Cl)Cl)c1ccccc1,,3.89 µM (active)
O=C1c2ccccc2C(=O)C1C(=O)C(c1ccccc1)c1ccc(Cl)cc1 (centres undefined),,11 µM (active)
C[C@]12Cc3nonc3C[C@@H]1CC[C@@H]1[C@@H]2CC[C@@]2(C)[C@H]1CC[C@]2(C)O,-9.21% [at 62.6 µM],
N#CSCSC#N,,27.3 µM (active)
CC1(C)CC/C(=C/c2ccc(Cl)cc2)C1(O)Cn1cncn1 (centres undefined),"-2.06% [at 81.1 µM, co-treated with 50 nM rosiglitazone]",
O=C(CBr)c1ccc(O)cc1,7.84%,
FC(Cl)(Cl)Cl,7.23%,
C[C@@H]1O[C@@H](O[C@H]2C[C@@H](O)[C@]3(CO)[C@H]4[C@H](O)C[C@]5(C)[C@@H](C6=CC(=O)OC6)CC[C@]5(O)[C@@H]4CC[C@]3(O)C2)[C@H](O)[C@H](O)[C@H]1O,,13.1 nM (active) and 119 nM (active)
Cc1cc(N=Nc2ccccc2C)ccc1N,-10.7%,
Oc1c(Cl)c(Cl)cc(Cl)c1Cl,"-3.42% [at 81.1 µM, co-treated with 50 nM rosiglitazone]",
CCCCCCCCCCCCBr,-10.5%,

# Tested on: not listed separately
# Assay: qHTS assay for small molecule agonists of the antioxidant response element (ARE) signaling pathway (AID 743202; active = well fitted activation curve with a large enough effect in the signal ratio in the repeat runs, not every such curve was filed as active; the % refers to the signal ratio)
# Conditions: HepG2 ARE-bla reporter, beta-lactamase FRET, 16 h; series mostly up to 73.3 µM; activation: at the top concentration
# How it was run: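 Steps: seed ARE-bla HepG2 cells (2,000/well); incubate 5 h at 37 C; add compounds by pin tool; incubate 16 h at 37 C; add FRET substrate; read fluorescence after 2 h at RT.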
SMILES,activation,Potency
CC(C)[C@H](C(=O)OC(C#N)c1cccc(Oc2ccccc2)c1)c1ccc(OC(F)F)cc1 (some centres undefined),-0.507%,
CC(C)CC(C)N (centres undefined),-1.98%,
C=CC(=O)OCCCCOC(=O)C=C,,27.3 µM (active)

# Tested on: not listed separately
# Assay: qHTS assay for small molecule agonists of the antioxidant response element (ARE) signaling pathway - cell viability counter screen (AID 743203); note: nearly all actives have a fitted effect of over 55% in size
# Conditions: ARE-bla HepG2 viability, CellTiter-Glo luminescence, 16 h; series mostly up to 73.3 µM; viability change, negative = cytotoxic: at the top concentration
# How it was run: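 Measured in the same wells as the beta-lactamase ARE reporter, this read-out is CellTiter-Glo luminescence from HepG2 ARE-bla cells given compounds for 16 hrs.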
SMILES,Potency,"viability change, negative = cytotoxic"
CC1(C)CN=C(NN=C(/C=C/c2ccc(C(F)(F)F)cc2)/C=C/c2ccc(C(F)(F)F)cc2)NC1,8.63 µM (active),
CCCCCCCCCBr,,-1.1% [at 94.8 µM]
c1ccc2cc3c(cc2c1)-c1cccc2cccc-3c12,,5.07%
CC(=O)[O-].CC(=O)[O-].O.O.[Cd+2],0.214 µM (active),
CCCCCCCCCCCCCC[P+](CCCCCC)(CCCCCC)CCCCCC (tested in a mixture with another compound),10.9 µM (active),
CCCCCCCCCCCCCCCC[N+](C)(C)C,29.5 µM (active) and 24.3 µM (active) and 29.8 µM (active),
Cc1cc(C)c(C2=C(OC(=O)CC(C)(C)C)C3(CCCC3)OC2=O)c(C)c1,,-37.4% [at 94.8 µM]
CC[C@H](C)[C@H]1O[C@]2(C=C[C@@H]1C)C[C@@H]1C[C@@H](C/C=C(\C)[C@@H](O[C@H]3C[C@H](OC)[C@@H](O[C@H]4C[C@H](OC)[C@@H](O)[C@H](C)O4)[C@H](C)O3)[C@@H](C)/C=C/C=C3\CO[C@@H]4[C@H](O)C(C)=C[C@@H](C(=O)O1)[C@]34O)O2,11.4 µM (active),
C[C@@H]1CC[C@@]2(OC1)O[C@H]1[C@@H](O)[C@H]3[C@@H]4CC[C@H]5C[C@@H](O[C@@H]6O[C@H](CO)[C@H](O[C@@H]7O[C@H](CO)[C@@H](O)[C@H](O[C@@H]8OC[C@@H](O)[C@H](O)[C@H]8O)[C@H]7O[C@@H]7O[C@H](CO)[C@@H](O)[C@H](O[C@@H]8O[C@H](CO)[C@@H](O)[C@H](O)[C@H]8O)[C@H]7O)[C@H](O)[C@H]6O)[C@H](O)C[C@]5(C)[C@H]4CC[C@]3(C)[C@H]1[C@@H]2C,20.5 µM (active),
O=[N+]([O-])c1ccc2ccc3cccc4ccc1c2c34,,-6.91%
O=[N+]([O-])c1cc(C(F)(F)F)c(Cl)c([N+](=O)[O-])c1Cl,1.72 µM (active),
CC(C)[C@H](C(=O)OC(C#N)c1cccc(Oc2ccccc2)c1)c1ccc(OC(F)F)cc1 (some centres undefined),,-8.79%
Cc1cc(C)cc(OP(=O)(Oc2cc(C)cc(C)c2)Oc2cc(C)cc(C)c2)c1,,-1.51% [at 94.8 µM]
Nc1ccccc1C(=O)OC/C=C/c1ccccc1,68.7 µM (active),
CC(C)[C@H](C(=O)O[C@H](C#N)c1cccc(Oc2ccccc2)c1)c1ccc(Cl)cc1,,-18.8%
Clc1ccc(C(c2ccccc2Cl)C(Cl)(Cl)Cl)cc1 (centres undefined),61.5 µM (active),
CN(C)C(=S)[S-].CN(C)C(=S)[S-].[Cu+2],3.33 µM (active),
CN(C)S(=O)(=O)N(SC(F)(Cl)Cl)c1ccccc1,8.63 µM (active),
O=C1c2ccccc2C(=O)C1C(=O)C(c1ccccc1)c1ccc(Cl)cc1 (centres undefined),30.6 µM (active),
C[C@]12Cc3nonc3C[C@@H]1CC[C@@H]1[C@@H]2CC[C@@]2(C)[C@H]1CC[C@]2(C)O,,-0.59%
CC1CCC(C(C)C)C(OC(=O)c2ccccc2N)C1 (centres undefined),,-11.6%
CCC(C)(C)C(=O)OC1=C(c2ccc(Cl)cc2Cl)C(=O)OC12CCCCC2,30.6 µM (active),
N#CSCSC#N,55.7 µM (active) and 48.1 µM (active),
ClC1=C(Cl)[C@]2(Cl)[C@H]3[C@H]([C@H]4C=C[C@H]3C4)[C@@]1(Cl)C2(Cl)Cl,,3.57%
O=C(CBr)c1ccc(O)cc1,,0.624%
CC(C)OC(=O)C(O)(c1ccc(Cl)cc1)c1ccc(Cl)cc1,,-18.4%
C[C@@H]1O[C@@H](O[C@H]2C[C@@H](O)[C@]3(CO)[C@H]4[C@H](O)C[C@]5(C)[C@@H](C6=CC(=O)OC6)CC[C@]5(O)[C@@H]4CC[C@]3(O)C2)[C@H](O)[C@H](O)[C@H]1O,6.5 nM (active) and 133 nM (active),
Cc1cc(N=Nc2ccccc2C)ccc1N,,-29%
